Screens (PubChem BioAssay)
Rows were chosen to be rich in hits. Some 7.6% of all compounds tested hit in one or more screens of this group.
KB-V1 cytotox = KB-V1 MDR subline cytotoxicity; KB-V1 MDR cells viability, CellTiter-Glo, 72 h; Potency, µM (series often up to 46.1 µM), usual class: cytotoxic; 400,000 tested, 3.4% active; AID 1347076; also: potency is read from the fitted curve at half-maximal effect; % is scaled to controls: 0 for no effect and ±100 for the full control effect; nearly all actives have a fitted effect of over 60% in size
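Compound-treated KB-V1 multidrug-resistant cells, 72 h, 37 degrees C; viability by CellTiter-Glo. Fitted qHTS curves give the values.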
KCNH2 WT inh = KCNH2 (human, wildtype) channel inhibition; U2OS, BacMam KCNH2, thallium flux FluxOr; stronger effect = lower value; activity change, % at 1.84 µM; 340,000 tested, 0.37% active;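 active = maximum activity change below -70%; inconclusive = maximum activity change between -70% and -50%; inactive = maximum activity change above -50%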; also: % is scaled to controls: 0 for no effect and ±100 for the full control effect
Target sequence (Q12809 whole entry, looked up): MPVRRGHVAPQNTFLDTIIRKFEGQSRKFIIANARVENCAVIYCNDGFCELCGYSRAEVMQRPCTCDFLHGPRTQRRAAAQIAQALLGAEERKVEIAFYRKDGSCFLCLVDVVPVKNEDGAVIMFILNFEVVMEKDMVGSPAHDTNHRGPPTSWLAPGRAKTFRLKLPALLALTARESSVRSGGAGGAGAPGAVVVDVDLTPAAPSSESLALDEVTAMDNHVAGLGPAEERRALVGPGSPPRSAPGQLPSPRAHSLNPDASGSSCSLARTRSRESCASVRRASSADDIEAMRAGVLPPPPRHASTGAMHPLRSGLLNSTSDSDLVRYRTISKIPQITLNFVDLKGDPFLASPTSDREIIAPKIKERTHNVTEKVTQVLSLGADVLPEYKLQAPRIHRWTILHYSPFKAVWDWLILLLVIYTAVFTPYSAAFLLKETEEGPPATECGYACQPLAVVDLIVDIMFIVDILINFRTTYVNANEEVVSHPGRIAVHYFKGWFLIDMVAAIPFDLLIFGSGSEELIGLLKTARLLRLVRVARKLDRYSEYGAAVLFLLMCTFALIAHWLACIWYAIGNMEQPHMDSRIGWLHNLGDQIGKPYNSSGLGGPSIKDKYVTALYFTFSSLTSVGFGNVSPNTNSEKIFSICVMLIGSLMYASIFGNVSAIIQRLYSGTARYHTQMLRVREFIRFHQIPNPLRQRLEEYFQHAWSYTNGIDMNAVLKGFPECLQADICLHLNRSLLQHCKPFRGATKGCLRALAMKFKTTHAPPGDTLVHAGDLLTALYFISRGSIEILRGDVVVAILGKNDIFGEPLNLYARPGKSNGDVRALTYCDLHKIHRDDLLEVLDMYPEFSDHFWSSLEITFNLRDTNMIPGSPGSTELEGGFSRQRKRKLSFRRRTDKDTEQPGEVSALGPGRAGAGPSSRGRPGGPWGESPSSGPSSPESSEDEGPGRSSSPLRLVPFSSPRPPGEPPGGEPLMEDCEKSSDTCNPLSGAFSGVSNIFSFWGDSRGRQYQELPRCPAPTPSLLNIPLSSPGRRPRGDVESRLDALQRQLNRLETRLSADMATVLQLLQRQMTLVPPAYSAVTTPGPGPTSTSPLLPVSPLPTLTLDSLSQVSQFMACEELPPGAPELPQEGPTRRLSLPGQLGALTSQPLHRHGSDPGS
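U2OS cells were transduced with wild-type KCNH2 virus (2.03 x 10^8 / mL) for 4 h at room temperature, then cultured overnight at 37 C. Thallium flux was read with FluxOr dye. Rate constants were normalized to DMSO controls.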
SW480 rereplic = inducers of DNA re-replication in SW480 colon cancer cells. SW480 DNA re-replication, Hoechst DNA content imaging, 48 h. Potency, µM (doses to about 46.1 µM), inactives show at the highest dose re-replication activation, most hits filed as activators. 340,000 tested, 1.8% active. AID 624297; also: potency is read from the fitted curve at half-maximal effect; % of control where 0% means no effect; nearly all actives have a fitted effect of over 55% in size
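250 cells/well; 23 nL cpd via pin tool; 48 hr, 37 C, 5% CO2; Hoechst 40 min; imager read of total nuclear intensity, ex 405/em 500-530 nm.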
KB-3-1 tox = kills parental KB-3-1 adenocarcinoma cells; KB-3-1 viability, CellTiter-Glo ATP luminescence, 72 h; Potency, µM (top dose mostly 46.1 µM), usual class: cytotoxic; 400,000 tested, 1.4% active; AID 1347075; also: potency is read from the fitted curve at half-maximal effect; % is scaled to controls: 0 for no effect and ±100 for the full control effect; nearly all actives have a fitted effect of over 60% in size
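Parental KB-3-1 adenocarcinoma cells in phenol-red-free DMEM with 10% FBS were pin-treated with compounds at several concentrations, incubated 72 h at 37 °C, and viability read by CellTiter-Glo luminescence; concentration-effect curves were fitted after normalization.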
KCNH2 3.1 inh = inhibitors of human KCNH2 3.1 potassium channel isoform; activity change, % (tested at about 1.8 µM); 340,000 tested, 0.95% active; AID 720553; U2OS KCNH2 3.1, thallium flux FluxOr; stronger effect = lower value;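 active = maximum activity change below -70%; inconclusive = maximum activity change from -70% to -50%; inactive = maximum activity change above -50%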;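 also: thallium influx rate constant from kinetic fluorescence after stimulation buffer; % is scaled to controls: 0 for no effect and ±100 for the full control effect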
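FluxOr-based Tl+ influx in U2OS cells transduced with KCNH2 3.1 virus; rate constants normalized to DMSO controls.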
MCF10A rerep = inducers of DNA re-replication in MCF 10A breast cells; MCF 10A DNA re-replication, Hoechst nuclear intensity, 48 h; Potency, µM (doses to about 46.1 µM), without a hit: at the highest dose activity, positive = re-replication, usual class: activators; 350,000 tested, 2.9% active; also: potency is read from the fitted curve at half-maximal effect; % of control where 0% means no effect; nearly all actives have a fitted effect of over 50% in size
* = called active by the depositor; i = inactive; u = inconclusive; x = not tested or not shown; [ ] = another dose, or the depositor's remark. Unless noted, calls follow the shape of the dose curve; as a rule, active = well fitted curve in the direction sought with a large enough effect; inconclusive = small, poorly fitted or top-dose-only effect, or another doubt; inactive = no such curve, though single readings can be large; an effect the other way counts as inactive or inconclusive.

SMILES	KB-V1 cytotox	KCNH2 WT inh	SW480 rereplic	KB-3-1 tox	KCNH2 3.1 inh	MCF10A rerep
C/C(=N\NC(=O)CCC(=O)O)c1c(-c2ccccc2)c2cc(Br)ccc2[nH]c1=O	i	-3.8	-6.3%	i	-26.4	-3.1%
O=C(c1ccc2c(c1)OCO2)N1CCN(c2cccc(C(F)(F)F)c2)CC1	16.4µM*	-0.9	u	13µM*	-5.2	11.6µM*
Cc1[nH]c2ccc(C(=O)N3CCCC3)cc2c1C	u	-11.8	-3.9%	i	-6.4	15.3%
CCOC(CCn1c(SCc2cccc([N+](=O)[O-])c2)nc2ccccc2c1=O)OCC	i	0.8	6.2%	i	-6.9	14.7%
CC1=CC(C)(C)N(C(=O)CSc2nnc(C)s2)c2ccc(C)cc21	u	-4.0	-0.8%	i	4.1	1.3%
CN(C(=O)CC1C(=O)NCCN1Cc1ccoc1)C1CCOCC1 (stereo not given)	i	8.5	-20.4%	i	-8.2	-8.8%
CC(C(=O)Nc1ccccc1-c1ccccc1)N(C)Cc1nc2ccccc2c(=O)[nH]1 (stereo not given)	11.6µM*	9.7	u	u	-27.1	u
c1ccc(COn2nnc3ccccc32)c(COn2nnc3ccccc32)c1	16.4µM*	-1.1	-6.8%	i	4.6	u
COc1ccc(C2CC(c3cccc(F)c3)=NN2c2ccc(S(N)(=O)=O)cc2)cc1 (stereo not given)	i	47.4	2.31µM*	u	11.8	2.06µM*
COc1ccc(N2C(=O)C(CN3CCN(C)CC3)C2c2ccccc2)cc1 (stereo not given)	i	x	-56.8%	i	-9.8	1.6%
O=C(NN=C1CCCCCC1)c1ccc(Cl)s1	i	5.8	3.7%	i	-29.4	1.9%
COc1ccccc1N1CCN(C(=O)C(C)CS(=O)(=O)c2ccc3c(c2)NC(=O)CS3)CC1 (stereo not given)	i	15.9	-8.2%	i	11.8	-3.5%
O=C(NC1CCCc2c1cnn2-c1cc(F)cc(F)c1)c1ccccn1 (stereo not given)	i	4.2	-3.2%	u	16.2	2.5%
Cc1ccc(CNC(=O)C2CCCN(S(=O)(=O)c3c(C)noc3/C=C/N(C)C)C2)cc1 (stereo not given)	i	-2.3	15.6%	i	-0.4	14.6µM*
COc1c2ccccc2nc2ccccc12	i	-8.9	23.1µM*	i	-2.0	u
CNCc1nc(-c2ccc[nH]2)c2cc(Cl)ccc2n1	u	x	x	i	x	x
O=S(=O)(c1ccc(Br)cc1)N1CCCC1c1nc2ccccc2s1 (stereo not given)	u	-10.8	-4.5%	i	-7.5	u
O=C(c1ccc(CS(=O)c2cccc(Cl)c2)o1)N1CCN(c2ccccn2)CC1 (stereo not given)	u	-5.3	25.2%	7.31µM*	7.7	u
CC(C)C[C@H](NC(=O)c1nc[nH]c1C(=O)N1CCNCC1)C(=O)OCc1ccccc1	i	-11.7	-8.0%	i	-4.6	-2.4%
Nc1ccccc1C(=O)NNC1=C(C(=O)C(F)(F)F)CCC1	i	0.5	u	u	0.2	7.7%
COc1cc2ccnc(Cc3cccc(OC)c3OC)c2cc1OC	2.06µM*	-8.1	4.2%	7.31µM*	8.9	u
Cc1ccc(S(=O)(=O)Nc2ccc3c(c2)C(=O)N([C@@H](C)CO)C[C@@H](C)[C@@H](CN(C)C(=O)NC(C)C)OCCCC[C@H](C)O3)cc1	i	x	x	i	x	x
CC1(C)C(C=C(Cl)Cl)C1C(=O)N(Cc1ccccc1Cl)C1CCS(=O)(=O)C1 (stereo not given)	14.6µM*	-12.4	0.5%	i	-2.2	9.1%
Cc1nc(NCCN2CCOCC2)c2nnn(Cc3ccccc3Cl)c2n1	6.51µM*	3.9	2.2%	i	15.0	1.3%
COc1ccc(C2=NN(CN3C(=O)C(=O)c4ccccc43)C(c3ccc(OC)cc3)C2)cc1 (stereo not given)	i	x	5.8µM*	i	6.3	1.8%
SMILES	KB-V1 cytotox	KCNH2 WT inh	SW480 rereplic	KB-3-1 tox	KCNH2 3.1 inh	MCF10A rerep
COc1cc(S(=O)(=O)Nc2c(C)cc(C)cc2C)ccc1Cl	18.4µM*	4.1	3.0%	i	8.4	8.8%
Clc1ccccc1Cn1nnc2c(NCCN3CCOCC3)ncnc21	20.6µM*	-16.1	-3.4%	i	2.7	20.6%
CC(C)CCNC(=O)C(C)N(C(=O)c1snc(C(N)=O)c1N)c1cnc2ccccc2c1 (stereo not given)	i	2.2	2.3%	i	3.2	-1.7%
COc1ccc(C(=O)/C=C/c2cn(CC(O)CN3CCOCC3)c3ccccc23)cc1 (stereo not given)	i	20.8	14.6µM*	i	-9.9	14.6µM*
CN1OC[C@@H]2CN3C(=O)N(c4cccc5ccccc45)c4ccccc4[C@@H]3C[C@@H]21	i	x	x	i	x	x
CCOC(=O)N1CCN(S(=O)(=O)c2ccc(F)c(C(=O)Nc3ccc(C)c(Cl)c3)c2)CC1	u	5.6	18.6%	i	-45.0	u
O=C(NC1CCCCC1)C(c1ccc(O)cc1)N(CC1CCCO1)C(=O)C1COc2ccccc2O1 (stereo not given)	20.6µM*	-7.3	10.0%	i	-3.1	0.3%
O=C(c1ccccc1)N(Cc1cccnc1)C1(C(=O)Nc2ccccc2)CCCCC1	10.3µM*	-7.4	u	u	8.6	15.6%
N=c1c(C(=O)NCCc2ccccc2)cc2c(=O)n3ccccc3nc2n1CCCN1CCOCC1	u	-2.8	5.17µM*	i	-14.6	u
COC(=O)Cn1ccc(N(C)C)c(C#N)c1=O	i	-1.4	6.51µM*	i	8.4	9.2µM*
CC1(C)Cc2c(cnn2-c2ccc(F)cc2)C(NC(=O)c2ccoc2)C1 (stereo not given)	i	u	-12.7%	i	-80.9*	7.8%
CC1Cn2c(nc(=O)c3c2NCN(CCc2ccccc2)C3)S1 (stereo not given)	i	-6.4	7.3%[1.84 µM]	i	-7.3	5.6%
O=C(NC(=S)Nc1nc2c(s1)CCCC2)c1ccc(C(=O)c2ccccc2)cc1	4.11µM*	-8.1	1.2%	23.1µM*	1.4	0.8%
CCc1c(C(=O)NC2CCCCC2)[nH]c(C)c1C(C)=O	18.4µM*	3.9	-18.9%	i	-1.6	13.5%
COc1ccc(C2=NC(c3ccccc3)CO2)cc1 (stereo not given)	x	x	6.2%	x	x	3.0%
CCCc1ccc(OCC(O)CN2CCN(c3ccccn3)CC2)cc1 (stereo not given)	i	1.1	24.3%	i	-76.5*	18.8%
C[C@@H](C(=O)N1CCN(C(=O)OC(C)(C)C)CC1)n1cc(CCC(=O)O)nn1	i	-13.0	4.4%	i	4.7	3.2%
CC1CCCC(NC(=O)CNC(=S)N(Cc2ccccc2)Cc2cccs2)C1C (stereo not given)	u	2.0	u	i	7.0	13µM*
